High-throughput results deposited in PubChem BioAssay by National Center for Advancing Translational Sciences (NCATS).
GLP-1R agonist = agonists of human GLP-1 receptor. Potency, µM (titrated, usually from 45.6 µM), actives largely listed as activators. P43220. hit rate 0.007% among 380,000. AID 624172. HEK293 GLP-1R CRE-luciferase, luminescence, 4-6 h; cells express a hypersensitive GLP-1R form
PTHR1 agonist = activates the human parathyroid hormone receptor PTHR1; Q03431; HEK293 GP2 PTHR1 cells, GloSensor cAMP luminescence, 1 h; Potency, µM (doses to about 115 µM), most hits filed as activators; hit rate 0.075% among 410,000; further: nearly all actives have a fitted effect of over 55% in size
Target sequence (Q03431 whole entry, looked up): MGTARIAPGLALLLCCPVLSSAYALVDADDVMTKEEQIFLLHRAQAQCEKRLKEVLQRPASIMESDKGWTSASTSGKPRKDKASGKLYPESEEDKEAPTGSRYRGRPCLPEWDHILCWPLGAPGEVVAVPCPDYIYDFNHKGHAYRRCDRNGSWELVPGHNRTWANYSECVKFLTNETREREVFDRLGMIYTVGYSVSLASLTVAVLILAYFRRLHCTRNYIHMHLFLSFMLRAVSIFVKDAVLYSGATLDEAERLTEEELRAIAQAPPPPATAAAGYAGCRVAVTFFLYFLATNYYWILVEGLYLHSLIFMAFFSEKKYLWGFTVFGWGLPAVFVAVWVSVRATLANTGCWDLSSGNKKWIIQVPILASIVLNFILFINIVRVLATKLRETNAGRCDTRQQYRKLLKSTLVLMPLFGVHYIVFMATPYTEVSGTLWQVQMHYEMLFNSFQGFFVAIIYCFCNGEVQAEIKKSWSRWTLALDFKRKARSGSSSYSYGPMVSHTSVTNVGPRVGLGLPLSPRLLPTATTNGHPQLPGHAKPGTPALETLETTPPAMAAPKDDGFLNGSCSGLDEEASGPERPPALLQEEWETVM
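HEK-293-derived GP2 cells expressing PTHR1 and a GloSensor cAMP reporter, 3,000/well, plated overnight, given luciferin plus IBMX (each 0.5 mM as added) for 1 h at 37 °C, then compound for 1 h at 37 °C. Luminescence was read after 15 min at room temperature.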
HEK293 tox = cytotoxic in the GLP-1 receptor inverse agonist counter-screen; HEK293 cAMP-luciferase reporter cells, luminescence, 24 h; hit rate 0.13% among 410,000; Potency, µM (titrated, usually from 38.3 µM), most hits filed as inhibitors;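 further: loss of luciferase light is scored as toxicity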
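Seeding density was 200 cells/uL; after overnight-length (12 h) culture, 23 nL compounds went on for 24 h at 37 °C. Readout used a luciferase detection reagent, luminescence taken after 12 min at room temperature.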
GLP1R inv ag = GLP-1 receptor (human) inverse agonism | HEK293 GLP-1R CRE-luciferase, luminescence, 24 h; GLP-1R form is constitutively active | P43220 | Potency, µM (highest dose often 38.3 µM), actives largely listed as inhibitors | hit rate 1.6% among 410,000 | AID 624417; further: nearly all actives have a fitted effect of over 55% in size
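Using stably transfected HEK293 (constitutively active GLP-1R, cAMP-luciferase reporter), compounds were incubated 24 hr and luciferase measured by luminescence.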
Of the large screens only hits and unclear results are named; the others gave an inactive call. This is a sample that favours compounds with a hit; in the whole collection about 1.7% have one here. The call rests on the fitted dose curve; in most records, active means well fitted curve in the direction sought with a large enough effect; inconclusive means small, poorly fitted or top-dose-only effect, or another doubt; inactive means no such curve, though single readings can be large; an effect the other way counts as inactive or inconclusive.

C[C@H](CO)N1C[C@H](C)[C@@H](CN(C)C(=O)Nc2ccc(C(F)(F)F)cc2)Oc2c(NC(=O)Nc3ccc(C(F)(F)F)cc3)cccc2C1=O	HEK293 tox inconclusive, GLP1R inv ag 11µM
COc1ccccc1OCCOc1ccc(C(=O)c2ccccc2)cc1	GLP1R inv ag 8.91µM
COc1ccc(C(=O)NCCC2=CCCCC2)cc1	GLP1R inv ag inconclusive
COc1ccc(-c2csc(NC(=O)Cc3ccccc3F)n2)cc1OC	GLP1R inv ag inconclusive
CCOC(=O)N1CCN(c2nc(-c3ccccc3)c3cc(C)ccc3n2)CC1	none
CCN(CC(=O)Nc1cc(S(=O)(=O)N2CCCCC2)ccc1C)Cc1ccccc1	GLP1R inv ag 6.3µM
CCOc1ccc(N2CC(C(=O)Nc3ccc(S(=O)(=O)NCC4CCCO4)cc3)CC2=O)cc1 (configuration not stated)	none
O=C(N/N=C/c1cccc(Oc2ccccc2)c1)c1cccc(Br)c1	GLP1R inv ag 8.9µM
CCN(CC)CC(O)Cn1c(C)c(-c2ccccc2)c2cc([N+](=O)[O-])ccc21 (configuration not stated)	HEK293 tox inconclusive, GLP1R inv ag 4.5µM
O=C(Cn1c(NCCO)nc2ccccc21)Nc1ccc2c(c1)OCCCO2	none
OC(c1ccc2c(c1)OCO2)c1ncc(-c2cccc(C(F)(F)F)c2)[nH]1 (configuration not stated)	GLP1R inv ag inconclusive
CC1=CC(C)(C)NC(=S)N1c1ccc(C)cc1	HEK293 tox inconclusive, GLP1R inv ag inconclusive
CC(=O)Nc1cc(C(=O)Nc2ccc3c(c2)N(C)C(=O)c2ccccc2S3)ccc1C	GLP1R inv ag inconclusive (no result: GLP-1R agonist)
c1ccc(-c2csc(Nc3ccccn3)n2)cc1	GLP1R inv ag 10µM
O=C(NCCC1=CCCCC1)NC12CC3CC(CC(C3)C1)C2	GLP1R inv ag 5.62µM
CN(C)C=Nc1ccc2nc3c(cc2c1)[nH]c1ccccc13	none
CCOC(=O)c1c(C)nc2ccc(Cl)cc2c1-c1ccccc1	GLP-1R agonist inconclusive, GLP1R inv ag 10µM
COc1ccc(CC2(CO)CCN(Cc3cccc4nccnc34)CC2)cc1	none
COC(=O)[C@@]12C[C@@H](CC(=O)NCC34CC5CC(CC(C5)C3)C4)C(=O)N(Cc3ccco3)C1=CCC(C)(C)C2	GLP1R inv ag 10µM (no result: GLP-1R agonist)
O=C(CCl)N1CCN(S(=O)(=O)c2ccc3ccccc3c2)CC1	HEK293 tox inconclusive, GLP1R inv ag 10µM
CC(C)(C)C1(O)CC(C(F)(F)F)=NN1C(=O)Cc1ccc([N+](=O)[O-])cc1 (configuration not stated)	GLP1R inv ag 10µM
COc1ccc(OCC(=O)Nc2ccccc2N2CCN(C)CC2)cc1	GLP1R inv ag inconclusive
CC1CC(C)CN(S(=O)(=O)c2ccc(NC(=O)CN3CCCCCC3)cc2)C1 (configuration not stated)	HEK293 tox inconclusive, GLP1R inv ag 11µM
CC(=O)Nc1ccc(S(=O)(=O)NC2CCCCCC2)cc1	none
COc1ccc(CN2CCC[C@]3(N[C@H](c4ccc(C)cc4)[C@@H]4C(=O)N(Cc5ccccc5)C(=O)[C@@H]43)C2=O)cc1	none
COc1ccccc1N1CCN(CC(C)N(C(=O)C2CCCCC2)c2ccccn2)CC1 (configuration not stated)	GLP1R inv ag 10µM
Cc1ccc(C2c3[nH]c4ccccc4c3CCN2C(=O)c2ccc(N(C)C)cc2)cc1 (configuration not stated)	GLP1R inv ag inconclusive (no result: GLP-1R agonist)
CCC1CCCCN1C(=O)CSc1nnc(-c2c[nH]c3ccccc23)o1 (configuration not stated)	GLP1R inv ag 11.2µM
CC(C)CCNc1nc(Nc2ccccc2)c2cnn(C)c2n1	none (no result: GLP-1R agonist)
CCN(CC)c1ccc(C(=C2C=CC(=[N+](CC)CC)C=C2)c2ccccc2)cc1	HEK293 tox 5µM, GLP1R inv ag inconclusive
CCOc1ccc2c(c1)c(=O)c(S(=O)(=O)c1ccc(CC)cc1)cn2Cc1cccc(Cl)c1	none (no result: GLP-1R agonist)
Cn1cc(C(=O)N/N=C/c2c(O)ccc3ccccc23)ccc1=O	GLP1R inv ag 3.2µM
O=[N+]([O-])c1cc(C(F)(F)F)ccc1NCCCCNS(=O)(=O)c1ccc(Cl)cc1	none
CC(Sc1nnc(CN2CCCC2)n1Cc1ccccc1)C(=O)Nc1ccc(F)cc1Cl (configuration not stated)	GLP1R inv ag 5.6µM
N=c1c2c(n(Cc3cccc(Cl)c3)c3c1CCC3)CCCC2	HEK293 tox 5.01µM
O=C(Oc1cccc(C(=S)N2CCOCC2)c1)c1ccc([N+](=O)[O-])cc1	none
C(=C\c1ccccc1)/CSc1nnc(-c2ccccc2)n1Cc1ccco1	GLP1R inv ag 7.08µM
CCc1ccc(-n2c(=O)c3sc4ccccc4c3n(CC(=O)NCc3ccccc3)c2=O)cc1	none
O=C(CN1CCN(Cc2ccccc2)CC1)Nc1ccccc1-c1ccccc1	GLP1R inv ag 2µM
CCOc1ccccc1NC(=O)c1ccccc1NC(=O)c1ccco1	none
CCCCCCCn1c(=N)n(CC(O)c2ccco2)c2ccccc21 (configuration not stated)	HEK293 tox inconclusive, GLP1R inv ag 11µM
CC1CCN(S(=O)(=O)c2ccc(NC(=O)C3CCN(C(=O)c4ccco4)CC3)cc2)CC1	GLP1R inv ag 2.8µM
Cc1cccc(C2=NN(c3ccccc3)[C@@H](C(=O)N3CCOC3=O)[C@@H]2c2ccc(F)cc2)c1	GLP1R inv ag 13µM
CCCn1c(=O)sc2cc(NC(=O)c3ccc(OC)c(Br)c3)ccc21	GLP1R inv ag 10µM
Nc1nonc1-n1nnc(C(=O)N/N=C/c2ccc(OCc3ccccc3F)cc2)c1CNc1ccccc1	none
COc1ccccc1NS(=O)(=O)c1cccc(C(=O)NCC(c2ccccc2OC)N2CCCC2)c1 (configuration not stated)	GLP1R inv ag inconclusive
CC1=CC(C)(C)NC(=S)N1c1ccc(C)c(C)c1	HEK293 tox 11.2µM, GLP1R inv ag 11.2µM
COc1ccc(/C=N/OCC(=O)NC(c2ccccc2)c2ccccc2)c(OC)c1	GLP1R inv ag 8.9µM
Cc1ccnc(NC(=O)c2cc3ccccc3o2)c1	GLP1R inv ag 5.6µM
CC(C)C(=O)OC/C(O)=C(\C#N)c1nc2ccccc2[nH]1	HEK293 tox inconclusive, GLP1R inv ag inconclusive
COCCn1c(SCC(=O)Nc2cccc(C)n2)nnc1-c1ccco1	none
Cc1cccc([C@@H]2[C@@H]3C(=O)N(Cc4ccccc4)C(=O)[C@@H]3[C@]3(Cc4ccccc4)C(=O)N(c4ccc(C(F)(F)F)cc4)C(=O)N23)c1	GLP1R inv ag inconclusive
CCN(CC)C(=O)c1ccc(/C=C/c2c[nH]c3ccccc23)[n+](C)c1	none
Cc1ccc(NC(=S)/C(=C(\[O-])c2ccc(Cl)s2)[n+]2cccc(CO)c2)cc1C	GLP1R inv ag inconclusive
Cn1nnnc1SCC1=C(C(=O)O)N2C(=O)[C@@H](NC(=O)[C@H](OC=O)c3ccccc3)[C@H]2SC1	none (no result: PTHR1 agonist, HEK293 tox, GLP1R inv ag)
O=C(CC(CC(=O)c1ccccc1)c1ccccn1)c1ccccc1	GLP1R inv ag 10µM
Cc1ccc(/C=C/C(=O)Nc2ccc([N+](=O)[O-])cc2)o1	none
O=C(N[C@@H](Cc1ccccc1)C(=O)N1CCC2(CC1)NCCc1[nH]cnc12)c1cccc(Br)c1	GLP1R inv ag 10µM
Cc1cc(N)n2ncc(-c3ccc(F)cc3)c2n1	none
CC1(C(=O)NCC2CC2)CCN1C(=O)C1(c2ccc(Cl)cc2)CC1 (configuration not stated)	none
Cc1cc(NC(=O)CSc2nc3cc(Cl)ccc3o2)no1	HEK293 tox inconclusive, GLP1R inv ag 2.51µM
